# Measured values as given in PubChem BioAssay (Tox21).
# A number with no mark means an inactive call. Results filed as inconclusive are left out. A call without a number means that no potency is given here. The source made the active and inactive calls. Unless noted, the call rests on the fitted dose curve; in most records, active means well fitted curve in the direction sought with a large enough effect in the repeat runs; inconclusive means weak or mixed curves; inactive means no such curve, though single readings can be large; an effect the other way counts as inactive or inconclusive.
# What was measured:
# [1] = qHTS assay to identify small molecule agonists of the estrogen receptor alpha (ER-alpha) signaling pathway in the presence of an antagonist - cell viability counter screen (AID 1259386);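 further: series mostly up to about 92 µM; cells exposed to compounds for 22 h at 37 °C before the viability read; nearly all actives have a fitted effect of over 30% in size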
# How it was run: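 Viability counter screen using VM7Luc4E2 (full-length ER-alpha, four ERE-luciferase). The cells were treated with compounds alongside ICI-182,780 10.0nM for 22hr, and live-cell protease fluorescence was quantified with CellTiter-Fluor.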
# [2] = target: Progesterone receptor (Homo sapiens) (UniProt P06401); assay: qHTS assay to identify small molecule agonists of the progesterone receptor (PR) signaling pathway (AID 1346784; calls by dose curve; further: nearly all actives have a fitted effect of over 30% in size; further: potency means the concentration at half of the fitted maximal effect)
# How it was run: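 Beta-lactamase reporter read-out: after 16 hr compound treatment at 37C and a further 2 hr at room temperature with LiveBLAzer B/G FRET substrate, fluorescence was measured in PR-UAS-bla HEK 293T cells grown in 2% charcoal-stripped serum.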
# [3] = target: Progesterone receptor (Homo sapiens) (UniProt P06401); assay: qHTS assay to identify small molecule antagonists of the progesterone receptor (PR) signaling pathway (AID 1346795; active means well fitted inhibition curve with a large enough effect in the signal ratio in the repeat runs, not every such curve was filed as active; the % refers to the signal ratio; further: potency means the concentration at half of the fitted maximal effect)
# How it was run: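 Read-out is fluorescence from the LiveBLAzer B/G FRET substrate, cleaved by a UAS-controlled beta-lactamase in PR-UAS-bla HEK293T cells after 16 hr exposure to compound plus 1 nM promegestone (final), followed by 2 hr at room temperature.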
# [4] = qHTS assay to identify small molecule antagonists of the progesterone receptor (PR) signaling pathway - cell viability counter screen (AID 1346798);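 further: HEK293T PR-UAS-bla cells stimulated with the agonist R5020; series mostly up to about 92 µM; nearly all actives have a fitted effect of over 50% in size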
# How it was run: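 HEK293T PR-UAS-bla, 2% charcoal-stripped FBS; 4 hr pre-plate; cpd + R5020, 16 h 37C; LiveBLAzer read first; then CellTiter-Glo 30 min RT, luminescence.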
# [5] = qHTS assay to identify small molecule agonists of the TGF-beta/Smad signaling pathway - cell viability counter screen (AID 1346829); further: top concentration of the series differs between compounds; nearly all actives have a fitted effect of over 45% in size
# How it was run: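 Compound-treated SBE-bla HEK 293T cells (5 hr, 37 C) were assessed for viability with CellTiter-Glo in parallel with the reporter read.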
# [6] = qHTS assay to identify small molecule agonists of the TGF-beta/Smad signaling pathway (AID 1346859; active means well fitted activation curve with a large enough effect in the signal ratio in the repeat runs, not every such curve was filed as active; the % refers to the signal ratio; further: series mostly up to about 77 µM)
# How it was run: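 SBE-bla HEK 293T, 4,000 cells/well, plated o/n; cpd in DMSO, 5 hr, 37 C/5% CO2; B/G FRET substrate 2 hr RT; ex 405, em 460/530 nm.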
# [7] = target: Thyrotropin-releasing hormone receptor (Homo sapiens) (UniProt P34981); assay: qHTS assay to identify small molecule antagonists of the thyrotropin-releasing hormone receptor (TRHR) signaling pathway (AID 1346877; active means well fitted inhibition curve with a large enough effect in the repeat runs, not every such curve was filed as active; further: series mostly up to about 51 µM)
# How it was run: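 Following an 18 h incubation at 37 °C and a 2 h calcium dye load, TRHR-HEK293 cells were exposed to compound (5 min, room temperature) and challenged with TRH, 1 nM final.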
# [8] = target: Thyrotropin-releasing hormone receptor (Homo sapiens) (UniProt P34981); assay: qHTS assay to identify small molecule agonists of the thyrotropin-releasing hormone receptor (TRHR) signaling pathway (AID 1346891; calls by dose curve; further: series mostly up to about 58 µM)
# How it was run: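 Intracellular calcium rise, read as fluorescence every second for 3 min, served as the agonist signal in dye-loaded HEK293 cells expressing TRHR; each compound ran at 15 concentrations in triplicate.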
# [9] = qHTS assay to identify small molecule agonists of the progesterone receptor (PR) signaling pathway - cell viability counter screen (AID 1346799; calls by dose curve; further: nearly all actives have a fitted effect of over 45% in size)
# How it was run: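 Luminescence from CellTiter-Glo, added after the beta-lactamase FRET read in the same wells, gave cytotoxicity in PR-UAS-bla HEK293T cells treated with compounds for 16 hr at 37C.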
# [10] = qHTS assay to identify small molecule antagonists of the TGF-beta/Smad signaling pathway - cell viability counter screen (AID 1346824); further: nearly all actives have a fitted effect of over 50% in size
# How it was run: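 SBE-bla HEK 293T cells, incubated overnight, then compound plus 0.25 ng/mL TGF-beta1 (stock added) for 5 hr at 37 C. Viability was read in the same wells by CellTiter-Glo luminescence after 30 min at room temperature.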
# Chain of Progesterone receptor (Homo sapiens) (P06401 whole entry, looked up): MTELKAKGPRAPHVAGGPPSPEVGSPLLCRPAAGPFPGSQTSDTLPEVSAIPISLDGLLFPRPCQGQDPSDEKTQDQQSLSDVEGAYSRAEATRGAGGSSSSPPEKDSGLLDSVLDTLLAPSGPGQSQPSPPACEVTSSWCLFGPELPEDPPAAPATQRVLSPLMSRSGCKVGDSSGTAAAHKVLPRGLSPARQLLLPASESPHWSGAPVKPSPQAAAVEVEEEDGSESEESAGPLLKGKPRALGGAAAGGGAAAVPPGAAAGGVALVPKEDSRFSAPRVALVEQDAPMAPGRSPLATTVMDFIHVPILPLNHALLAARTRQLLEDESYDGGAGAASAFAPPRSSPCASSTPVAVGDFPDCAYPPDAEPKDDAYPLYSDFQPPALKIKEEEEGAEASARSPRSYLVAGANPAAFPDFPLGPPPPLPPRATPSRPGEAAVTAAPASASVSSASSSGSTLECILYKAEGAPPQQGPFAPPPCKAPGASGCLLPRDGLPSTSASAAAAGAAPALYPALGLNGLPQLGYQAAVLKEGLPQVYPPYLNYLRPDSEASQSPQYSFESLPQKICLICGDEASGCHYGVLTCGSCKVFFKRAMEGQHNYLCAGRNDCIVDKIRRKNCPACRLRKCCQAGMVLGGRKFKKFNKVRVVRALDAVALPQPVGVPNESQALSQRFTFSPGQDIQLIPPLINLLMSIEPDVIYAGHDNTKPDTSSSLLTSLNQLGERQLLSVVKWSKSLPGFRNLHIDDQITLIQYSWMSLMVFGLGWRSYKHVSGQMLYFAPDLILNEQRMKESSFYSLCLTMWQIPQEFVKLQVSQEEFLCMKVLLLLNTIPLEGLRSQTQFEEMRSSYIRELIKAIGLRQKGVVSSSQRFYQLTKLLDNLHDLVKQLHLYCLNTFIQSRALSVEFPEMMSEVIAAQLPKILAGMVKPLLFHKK
# Chain of Thyrotropin-releasing hormone receptor (Homo sapiens) (P34981 whole entry, looked up): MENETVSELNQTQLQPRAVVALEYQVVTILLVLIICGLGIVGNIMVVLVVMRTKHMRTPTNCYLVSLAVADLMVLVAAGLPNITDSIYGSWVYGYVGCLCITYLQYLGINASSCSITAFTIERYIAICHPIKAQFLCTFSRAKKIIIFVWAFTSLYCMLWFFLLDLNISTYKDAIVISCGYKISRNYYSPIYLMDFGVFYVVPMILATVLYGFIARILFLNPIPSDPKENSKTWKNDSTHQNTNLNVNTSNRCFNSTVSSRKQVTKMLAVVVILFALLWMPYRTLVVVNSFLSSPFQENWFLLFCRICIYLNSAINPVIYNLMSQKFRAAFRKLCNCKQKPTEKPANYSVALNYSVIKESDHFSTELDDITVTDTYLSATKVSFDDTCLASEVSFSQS
Compound,Potency [1],Potency [2],Potency [3],Potency [4],outcome [5],outcome [6],outcome [7],outcome [8],"activity change, negative = cytotoxicity [1]","activity change, negative = inhibition [3]","activity change, negative = cytotoxicity [4]","activity change, negative = cytotoxicity [9]",activation [6],"activity, negative = inhibition [7]",activation [8],Potency [9],outcome [10]
CC(C)(C)OC(=O)c1ccc(O)cc1,inactive,inactive,54.5 µM (active),inactive,inactive,inactive,inactive,inactive,–,–,–,–,–,–,–,–,–
CCCCCCCC/C=C\CCCCCCCC(=O)OCCCC,–,1.24 µM (active),–,–,–,–,–,–,-4.95% [at 19 µM],-2.42% [at 18.9 µM],0.852% [at 18.9 µM],0% [at 19 µM],-1.96% [at 15.8 µM],8.97% [at 10.5 µM],0.159% [at 11.8 µM],–,–
C=C(C)C(=O)OCCOP(=O)(O)OCCOC(=O)C(=C)C,inactive,inactive,inactive,inactive,inactive,inactive,inactive,inactive,–,–,–,–,–,–,–,inactive,–
C=C(C)C1CCC(C)(O)CC1 (stereo unspecified),inactive,inactive,inactive,–,inactive,inactive,inactive,inactive,–,–,–,–,–,–,–,inactive,inactive
CCOC(=O)[C@H](CCc1ccccc1)N[C@@H](C)C(=O)N1C(=O)N(C)C[C@H]1C(=O)O,inactive,inactive,inactive,inactive,inactive,inactive,inactive,inactive,–,–,–,–,–,–,–,inactive,inactive
NCCN1CCOCC1,inactive,inactive,inactive,inactive,inactive,inactive,inactive,inactive,–,–,–,–,–,–,–,inactive,inactive
Cc1ccccc1C(=O)Nc1ccc(C(=O)N2CCCC(N(C)C)c3ccccc32)cc1 (stereo unspecified),inactive,inactive,inactive,inactive,inactive,inactive,inactive,inactive,–,–,–,–,–,–,–,inactive,–
CC(=C(CCOC(=O)C(C)C)SSC(CCOC(=O)C(C)C)=C(C)N(C=O)Cc1cnc(C)nc1N)N(C=O)Cc1cnc(C)nc1N,inactive,inactive,inactive,inactive,inactive,inactive,inactive,inactive,–,–,–,–,–,–,–,inactive,inactive
O=C(O)Cc1ccc(Cl)cc1Cl,inactive,inactive,inactive,inactive,inactive,inactive,inactive,inactive,–,–,–,–,–,–,–,inactive,–
COc1cc2c(cc1OC)C(=O)CC2,inactive,inactive,inactive,inactive,inactive,inactive,inactive,inactive,–,–,–,–,–,–,–,inactive,inactive
CNC(=O)[C@H]1O[C@@H](n2cnc3c(NCc4cc(Cl)ccc4OCc4cc(C)no4)ncnc32)[C@H](O)[C@@H]1N,inactive,inactive,inactive,inactive,inactive,inactive,inactive,inactive,–,–,–,–,–,–,–,inactive,–
O=C(O)c1ccc(Cl)cc1Cl,inactive,inactive,inactive,inactive,–,inactive,inactive,inactive,–,–,–,–,–,–,–,inactive,inactive
O=S(=O)(O)c1ccc2cc(O)c(S(=O)(=O)O)cc2c1,inactive,inactive,inactive,–,inactive,inactive,–,–,–,–,–,–,–,–,–,inactive,inactive
C=C(C)C(=O)OCC(C)(C)COC(=O)C(=C)C,inactive,inactive,inactive,inactive,inactive,inactive,inactive,inactive,–,–,–,–,–,–,–,inactive,–
COc1ccc(C2CNC(=O)C2)cc1OC1CCCC1 (stereo unspecified),inactive,inactive,inactive,inactive,inactive,inactive,inactive,inactive,–,–,–,–,–,–,–,–,inactive
CCCCCCCCCCl,inactive,inactive,inactive,inactive,inactive,inactive,inactive,inactive,–,–,–,–,–,–,–,inactive,inactive
CC(C)=CCOC(=O)c1ccccc1,inactive,inactive,inactive,–,inactive,inactive,inactive,inactive,–,–,–,–,–,–,–,inactive,inactive
C=Cc1ccccn1,inactive,inactive,inactive,inactive,inactive,inactive,inactive,inactive,–,–,–,–,–,–,–,inactive,–
CCCCOCCOC(=O)COc1nc(Cl)c(Cl)cc1Cl,inactive,inactive,inactive,inactive,–,inactive,inactive,–,–,–,–,–,–,–,–,inactive,inactive
NCCS,inactive,inactive,inactive,inactive,–,inactive,inactive,inactive,–,–,–,–,–,–,–,inactive,inactive
COC(=O)CCc1ccc(OCC(O)CNC(C)C)cc1 (stereo unspecified),inactive,inactive,inactive,–,inactive,inactive,inactive,inactive,–,–,–,–,–,–,–,inactive,inactive
CCCOC(=O)C(C)O (stereo unspecified),inactive,inactive,inactive,inactive,–,inactive,inactive,inactive,–,–,–,–,–,–,–,inactive,–
Cc1cccc(C)c1OCC(C)N (stereo unspecified),inactive,inactive,inactive,inactive,inactive,inactive,inactive,inactive,–,–,–,–,–,–,–,inactive,inactive
CC(=O)NCCCCCC(=O)O,inactive,inactive,inactive,inactive,inactive,inactive,inactive,inactive,–,–,–,–,–,–,–,inactive,–
